Test system: Plasmodium falciparum
Assay: GSK_TCMDC: Inhibition of Plasmodium falciparum 3D7 in whole red blood cells, using parasite LDH activity as an index of growth. Test compounds present at 2uM
Format: functional

**Q.** For `COc1ccc(CNc2ncc(-c3ccsc3)c(-c3nccs3)n2)cc1OC`, which Inhibition is on record?
**A.** 86%

**Q.** `Nc1nc(N)c2c(ccc3c2ccn3Cc2cccc3ccccc23)n1` was tested. Which Inhibition did it give?
**A.** 99%

**Q.** How did the Inhibition turn out when `Cc1cc(C2CCN(CCCCNC(=O)c3ccc(-c4ccc(C#N)cc4)cc3)CC2)c(C)cc1O` was run?
**A.** 96%

**Q.** `Cc1cccc2nc(-c3cccc(-c4cccc(NC(=O)c5cccnc5)c4)c3)[nH]c12` was tested. Which Inhibition did it give?
**A.** 100%

**Q.** How did the Inhibition turn out when `COc1ccnc(NCCCNCc2cn(S(=O)(=O)c3ccccc3)c3ccccc23)c1` was run?
**A.** 99%

**Q.** For `O=C(NCCCN1CCC(N2CCCCC2)CC1)C1=Cc2cc(Br)ccc2OC1`, which Inhibition is on record?
**A.** 100%

**Q.** For `O=C(c1csc(-c2cccnc2)n1)N1CCc2cc3nccc(N4CCN5CCC[C@H]5C4)c3cc21`, which Inhibition is on record?
**A.** 97%

**Q.** Which Inhibition does the source give for `CNCC(C)(C)c1nc(-c2ccc(Cl)c(O)c2)c(-c2ccncc2)[nH]1.Cl` here?
**A.** 98%

**Q.** `COc1cc(C(=O)N2COCC(CCCN3CCC(N4CCCC4)CC3)(c3ccc(Cl)c(Cl)c3)C2)cc(OC)c1OC` (stereo not given) was tested. Which Inhibition did it give?
**A.** 95%

**Q.** For `CCC(CC)n1c(C)cc2c3c(N)nc(N)nc3ccc21`, which Inhibition is on record?
**A.** 95%

**Q.** With `C1=CN(Cc2ccccc2)C=CC1=C1C=Nc2ccccc21` as the molecule, how does the Inhibition read?
**A.** 90%

**Q.** `CC(C)(C)c1cc2cc(Nc3ccnc4cc(-c5nccs5)ccc34)ccc2[nH]1.Cl` was tested. Which Inhibition did it give?
**A.** 100%

**Q.** How did the Inhibition turn out when `CCOc1ccccc1CNc1nccc(NCc2ccc(Cl)cc2Cl)n1` was run?
**A.** 83%

**Q.** How did the Inhibition turn out when `Cc1c(-c2cccc(NC(=O)C(C)(C)Oc3ccc(Cl)cc3)c2)nc2ncccn12` was run?
**A.** 98%

**Q.** For `CN1CCC(NCc2ccc(-c3ccc(Cl)cc3)cc2)CC1`, which Inhibition is on record?
**A.** 99%

**Q.** Which Inhibition does the source give for `Cc1noc(-c2ccccc2)c1CN1CCCC2(CC(C(=O)NCc3cccc(F)c3F)=NO2)C1.O=C(O)C(F)(F)F` (stereo not given) here?
**A.** 85%

**Q.** For `CCN(CC)CCN(Cc1ccc(-c2ccc(C(F)(F)F)cc2)cc1)C(=O)Cn1c(SCc2ccc(F)cc2)cc(=O)c2ccccc21.O=C(O)C(O)C(O)C(=O)O`, which Inhibition is on record?
**A.** 100%

**Q.** How did the Inhibition turn out when `Cc1nc(C)c(CC(=O)Nc2ccc(-c3cccc(-c4nc5cccc(C)c5[nH]4)c3)cc2)s1` was run?
**A.** 100%

**Q.** How did the Inhibition turn out when `CN(C)CCCNCCS(=O)(=O)c1cccc(Nc2ccc(-c3cccc(N(C)C)c3)cn2)c1` was run?
**A.** 98%

**Q.** `N=C(N)Nc1nc(-c2cccc(NC(=O)NCc3cccc4ccccc34)c2)cs1` was tested. Which Inhibition did it give?
**A.** 100%

**Q.** For `Cn1cc(C2CCN(CCCCCNC(=O)/C=C/c3ccc(Cl)c(Cl)c3)CC2)c2cc(O)ccc21`, which Inhibition is on record?
**A.** 94%

**Q.** How did the Inhibition turn out when `Cl.NCCCCc1c(-c2ccc(Cl)c(Cl)c2)[nH]c2ccc(Cl)cc12` was run?
**A.** 97%

**Q.** With `O=C(O)C(F)(F)F.O=S(=O)(NCCN1CCCC1)c1ccc(-c2cccc(CNCc3ccccc3)c2)s1` as the molecule, how does the Inhibition read?
**A.** 94%

**Q.** How did the Inhibition turn out when `COc1cc(C(=O)NCc2nn(CCN3CCC(N4CCCC4)CC3)cc2-c2ccc(Cl)c(Cl)c2)cc(OC)c1OC` was run?
**A.** 97%

**Q.** How did the Inhibition turn out when `CCOC(=O)c1c(CCc2ccc(C(F)(F)F)cc2)nc2c(c1-c1ccc(C(=O)N[C@@H](C)c3ccncc3)cc1)C(=O)N1CCC[C@@H]21` was run?
**A.** 85%

**Q.** For `CCOc1ccc(-c2nonc2NC(=O)c2ccc(OC)cc2)cc1OCC`, which Inhibition is on record?
**A.** 98%

**Q.** For `Cc1cc(N(C)CCN(C)C)nc(Nc2ccc(Br)cc2)n1`, which Inhibition is on record?
**A.** 97%

**Q.** `Cc1cccc2nc(-c3cccc(-c4cccc(NC(=O)c5ccc(=O)[nH]n5)c4)c3)[nH]c12` was tested. Which Inhibition did it give?
**A.** 100%

**Q.** With `CCCC(CNCc1cccc(OCC)c1)CNc1cc(=O)c2ccccc2[nH]1` (stereo not given) as the molecule, how does the Inhibition read?
**A.** 100%

**Q.** How did the Inhibition turn out when `O=C(c1ccc([N+](=O)[O-])o1)N1CCN(c2nc3c(Cl)cccc3s2)CC1` was run?
**A.** 91%

**Q.** Which Inhibition does the source give for `Cc1cc(N2CCN(CC3CCN(C)CC3)CC2)nc(Nc2ccc(Br)cc2)n1` here?
**A.** 100%

**Q.** How did the Inhibition turn out when `CC1(C)NC(N)=NC(=N)N1OCOc1ccc(Cl)cc1.Cl` was run?
**A.** 94%

**Q.** Which Inhibition does the source give for `CC(=O)c1cccc(NC(=O)NC2CCN(c3ccnc(Nc4ccc(F)cc4)n3)C2)c1` (stereo not given) here?
**A.** 99%

**Q.** How did the Inhibition turn out when `O=C(Cc1cccs1)NC(CCCN1CCC(Oc2cccc(Cl)c2)CC1)c1ccc(Cl)c(Cl)c1` (stereo not given) was run?
**A.** 86%

**Q.** How did the Inhibition turn out when `Br.CCCCCCCCn1c2c(c(=N)c3c1CCC3)CCC2` was run?
**A.** 99%

**Q.** For `COc1ccc(NC(=O)[C@H](CC(C)C)Nc2cc(C)nc(NCc3cccc(C)c3)n2)cc1.O=C(O)C(F)(F)F`, which Inhibition is on record?
**A.** 100%

**Q.** `COc1ccc(C2C(C(=O)OC3CCCC3)=C(C)NC3=C2C(=O)CCC3)cc1Br` (stereo not given) was tested. Which Inhibition did it give?
**A.** 94%

**Q.** `Cc1cccc2nc(-c3cccc(-c4cccc(NC(=O)Nc5ccc(Cl)c(Cl)c5)c4)c3)[nH]c12` was tested. Which Inhibition did it give?
**A.** 100%

**Q.** For `Cn1c(=O)c(-c2c(Cl)cccc2Cl)cc2cnc(Nc3ccc(N4CCOCC4)cc3)nc21`, which Inhibition is on record?
**A.** 98%

**Q.** Which Inhibition does the source give for `CC(CCNc1c2ccccc2nc2ccccc12)N1CCN(C)CC1.Cl` (stereo not given) here?
**A.** 100%

Test system: Plasmodium falciparum
Assay: GSK_TCMDC: Inhibition of Plasmodium falciparum Dd2 in whole red blood cells, using parasite LDH activity as an index of growth. Test compounds present at 2uM
Format: functional

**Q.** `COc1ccc(CNc2ncc(-c3ccsc3)c(-c3nccs3)n2)cc1OC` was tested. Which Inhibition did it give?
**A.** 69%

**Q.** `Nc1nc(N)c2c(ccc3c2ccn3Cc2cccc3ccccc23)n1` was tested. Which Inhibition did it give?
**A.** 95%

**Q.** Which Inhibition does the source give for `Cc1cc(C2CCN(CCCCNC(=O)c3ccc(-c4ccc(C#N)cc4)cc3)CC2)c(C)cc1O` here?
**A.** 96%

**Q.** For `Cc1cccc2nc(-c3cccc(-c4cccc(NC(=O)c5cccnc5)c4)c3)[nH]c12`, which Inhibition is on record?
**A.** 56%

**Q.** Which Inhibition does the source give for `COc1ccnc(NCCCNCc2cn(S(=O)(=O)c3ccccc3)c3ccccc23)c1` here?
**A.** 18%

**Q.** For `O=C(NCCCN1CCC(N2CCCCC2)CC1)C1=Cc2cc(Br)ccc2OC1`, which Inhibition is on record?
**A.** 19%

**Q.** `O=C(c1csc(-c2cccnc2)n1)N1CCc2cc3nccc(N4CCN5CCC[C@H]5C4)c3cc21` was tested. Which Inhibition did it give?
**A.** 78%

**Q.** Which Inhibition does the source give for `CNCC(C)(C)c1nc(-c2ccc(Cl)c(O)c2)c(-c2ccncc2)[nH]1.Cl` here?
**A.** 96%

**Q.** How did the Inhibition turn out when `COc1cc(C(=O)N2COCC(CCCN3CCC(N4CCCC4)CC3)(c3ccc(Cl)c(Cl)c3)C2)cc(OC)c1OC` (stereo not given) was run?
**A.** 70%

**Q.** Which Inhibition does the source give for `CCC(CC)n1c(C)cc2c3c(N)nc(N)nc3ccc21` here?
**A.** 95%

**Q.** How did the Inhibition turn out when `C1=CN(Cc2ccccc2)C=CC1=C1C=Nc2ccccc21` was run?
**A.** 69%

**Q.** How did the Inhibition turn out when `CC(C)(C)c1cc2cc(Nc3ccnc4cc(-c5nccs5)ccc34)ccc2[nH]1.Cl` was run?
**A.** 97%

**Q.** For `CCOc1ccccc1CNc1nccc(NCc2ccc(Cl)cc2Cl)n1`, which Inhibition is on record?
**A.** 58%

**Q.** `Cc1c(-c2cccc(NC(=O)C(C)(C)Oc3ccc(Cl)cc3)c2)nc2ncccn12` was tested. Which Inhibition did it give?
**A.** 95%

**Q.** `CN1CCC(NCc2ccc(-c3ccc(Cl)cc3)cc2)CC1` was tested. Which Inhibition did it give?
**A.** 43%

**Q.** `Cc1noc(-c2ccccc2)c1CN1CCCC2(CC(C(=O)NCc3cccc(F)c3F)=NO2)C1.O=C(O)C(F)(F)F` (stereo not given) was tested. Which Inhibition did it give?
**A.** 28%

**Q.** How did the Inhibition turn out when `CCN(CC)CCN(Cc1ccc(-c2ccc(C(F)(F)F)cc2)cc1)C(=O)Cn1c(SCc2ccc(F)cc2)cc(=O)c2ccccc21.O=C(O)C(O)C(O)C(=O)O` was run?
**A.** 70%

**Q.** With `Cc1nc(C)c(CC(=O)Nc2ccc(-c3cccc(-c4nc5cccc(C)c5[nH]4)c3)cc2)s1` as the molecule, how does the Inhibition read?
**A.** 38%

**Q.** How did the Inhibition turn out when `CN(C)CCCNCCS(=O)(=O)c1cccc(Nc2ccc(-c3cccc(N(C)C)c3)cn2)c1` was run?
**A.** 0%

**Q.** How did the Inhibition turn out when `N=C(N)Nc1nc(-c2cccc(NC(=O)NCc3cccc4ccccc34)c2)cs1` was run?
**A.** 32%

**Q.** `Cn1cc(C2CCN(CCCCCNC(=O)/C=C/c3ccc(Cl)c(Cl)c3)CC2)c2cc(O)ccc21` was tested. Which Inhibition did it give?
**A.** 0%

**Q.** `Cl.NCCCCc1c(-c2ccc(Cl)c(Cl)c2)[nH]c2ccc(Cl)cc12` was tested. Which Inhibition did it give?
**A.** 20%

**Q.** How did the Inhibition turn out when `O=C(O)C(F)(F)F.O=S(=O)(NCCN1CCCC1)c1ccc(-c2cccc(CNCc3ccccc3)c2)s1` was run?
**A.** 43%

**Q.** `COc1cc(C(=O)NCc2nn(CCN3CCC(N4CCCC4)CC3)cc2-c2ccc(Cl)c(Cl)c2)cc(OC)c1OC` was tested. Which Inhibition did it give?
**A.** 0%

**Q.** For `CCOC(=O)c1c(CCc2ccc(C(F)(F)F)cc2)nc2c(c1-c1ccc(C(=O)N[C@@H](C)c3ccncc3)cc1)C(=O)N1CCC[C@@H]21`, which Inhibition is on record?
**A.** 68%

**Q.** For `CCOc1ccc(-c2nonc2NC(=O)c2ccc(OC)cc2)cc1OCC`, which Inhibition is on record?
**A.** 77%

**Q.** How did the Inhibition turn out when `Cc1cc(N(C)CCN(C)C)nc(Nc2ccc(Br)cc2)n1` was run?
**A.** 23%

**Q.** `Cc1cccc2nc(-c3cccc(-c4cccc(NC(=O)c5ccc(=O)[nH]n5)c4)c3)[nH]c12` was tested. Which Inhibition did it give?
**A.** 32%

**Q.** With `CCCC(CNCc1cccc(OCC)c1)CNc1cc(=O)c2ccccc2[nH]1` (stereo not given) as the molecule, how does the Inhibition read?
**A.** 97%

**Q.** For `O=C(c1ccc([N+](=O)[O-])o1)N1CCN(c2nc3c(Cl)cccc3s2)CC1`, which Inhibition is on record?
**A.** 87%

**Q.** How did the Inhibition turn out when `Cc1cc(N2CCN(CC3CCN(C)CC3)CC2)nc(Nc2ccc(Br)cc2)n1` was run?
**A.** 100%

**Q.** How did the Inhibition turn out when `CC1(C)NC(N)=NC(=N)N1OCOc1ccc(Cl)cc1.Cl` was run?
**A.** 96%

**Q.** With `CC(=O)c1cccc(NC(=O)NC2CCN(c3ccnc(Nc4ccc(F)cc4)n3)C2)c1` (stereo not given) as the molecule, how does the Inhibition read?
**A.** 94%

**Q.** How did the Inhibition turn out when `O=C(Cc1cccs1)NC(CCCN1CCC(Oc2cccc(Cl)c2)CC1)c1ccc(Cl)c(Cl)c1` (stereo not given) was run?
**A.** 70%

**Q.** `Br.CCCCCCCCn1c2c(c(=N)c3c1CCC3)CCC2` was tested. Which Inhibition did it give?
**A.** 93%

**Q.** `COc1ccc(NC(=O)[C@H](CC(C)C)Nc2cc(C)nc(NCc3cccc(C)c3)n2)cc1.O=C(O)C(F)(F)F` was tested. Which Inhibition did it give?
**A.** 90%

**Q.** Which Inhibition does the source give for `COc1ccc(C2C(C(=O)OC3CCCC3)=C(C)NC3=C2C(=O)CCC3)cc1Br` (stereo not given) here?
**A.** 77%

**Q.** `Cc1cccc2nc(-c3cccc(-c4cccc(NC(=O)Nc5ccc(Cl)c(Cl)c5)c4)c3)[nH]c12` was tested. Which Inhibition did it give?
**A.** 96%

**Q.** With `Cn1c(=O)c(-c2c(Cl)cccc2Cl)cc2cnc(Nc3ccc(N4CCOCC4)cc3)nc21` as the molecule, how does the Inhibition read?
**A.** 97%

**Q.** Which Inhibition does the source give for `CC(CCNc1c2ccccc2nc2ccccc12)N1CCN(C)CC1.Cl` (stereo not given) here?
**A.** 0%

Reference: ChEMBL document CHEMBL1157539, “Thousands of chemical starting points for antimalarial lead identification” (Nature, 2010)
